According to PubChem BioAssay (NCI):
Compounds without any hit were thinned out: in the full panel of roughly 83,000, 20% have a hit.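 Method: cells in 96-well plates; compound added at one concentration; 48 h incubation; percent growth measured; values under 10 scored active.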 Active and inactive are the calls of the source.

What follows are compounds tested on MDA-MB-468 breast (assay: NCI-60 one-dose screen, 48 h (100 = growth as untreated, 0 = no growth, -100 = all killed)). Conditions: 10 µM unless noted.

Question: How did the growth turn out when `CCc1ccc(C2=C/C(=C/c3ccccc3)C(=O)N2CCc2ccc(S(N)(=O)=O)cc2)cc1` was run?
Answer: The growth was 109% (inactive).

Question: How did the growth turn out when `Cc1ccc([N+](=O)[O-])cc1Br` was run?
Answer: Its growth is 98.1% (inactive).

Question: For `COc1ccc(-c2ccc(-c3ccc(C(=N)N)cn3)s2)cc1`, which growth is on record?
Answer: The growth was 72.6% (inactive).

Question: With `CCCCCCCC/C=C\CCCCCCCCOc1ccccc1CC(=O)NCC[N+]1(C)CCOCC1` as the compound, how does the growth read?
Answer: Its growth is 65.3% (inactive).

Question: Which growth does the source give for `CNC(=O)c1cc(-c2ccc(NC(=O)Nc3ccc(N4CCN(C)CC4)c(C(F)(F)F)c3)cc2)nc2cccnc12` here?
Answer: Its growth is -73.8% (active).

Question: How did the growth turn out when `CNC(=O)c1cc(Oc2ccc3c(c2)sc2nc(-c4ccc(Cl)cc4)cn23)ccn1` was run?
Answer: The growth was 77.3% (inactive).

Question: For `COc1cc(-c2cc(/C=C3\C(=O)Nc4cc(Cl)ccc43)[nH]n2)cc(OC)c1OC`, which growth is on record?
Answer: The growth was 58.3% (inactive).

Question: `N#Cc1ccc(/C=N/NC(=O)c2[nH]c3ccc(Br)cc3c2-c2ccccc2)s1` was tested. Which growth did it give?
Answer: The growth was 11.4% (inactive).

Question: Which growth does the source give for `O=C(c1nn(-c2ccc(Cl)cc2)cc1O)n1nc(C(F)(F)F)cc1-c1ccccc1` here?
Answer: The growth was 32.8% (inactive).

Question: For `COc1ccc(/C=C(\C#N)c2cc3ccccc3n2C(C)=O)cc1`, which growth is on record?
Answer: Its growth is 58.8% (inactive).

Question: With `Cc1ccccc1/C=C/C(=O)c1cccc(OCCCCOc2cccc(C(=O)/C=C/c3ccccc3C)c2)c1` as the compound, how does the growth read?
Answer: Its growth is 86.1% (inactive).

Question: For `O=S(=O)(Nc1ccc2ccccc2c1)c1ccc(-c2cnc(C3CC3)o2)cc1`, which growth is on record?
Answer: The growth was 6.05% (active).

Question: How did the growth turn out when `CCOC(=O)c1c(C)nc2c(c1N)CC(=O)N2CCc1ccccc1` was run?
Answer: The growth was 44% (inactive).

Question: `COc1cc(CNC(=O)CCCC/C=C/C(C)C)ccc1OCc1nnc(Nc2ccccc2F)o1` was tested. Which growth did it give?
Answer: Its growth is 58.9% (inactive).
